Compound activity (PubChem)
Shown is part of a subset that was picked to be rich in hits.
RBX1-CUL1 inh: inhibitors of human ROC1-CUL1 ubiquitin ligase activity; P62877+Q13616; in vitro K48 di-Ub FRET, acceptor:donor ratio, 45 min; inhibition, % at 10 µM; hit rate 0.6% among 140,000; AID 1347404; in the data active = inhibition above about 25%
Each line names hits and unclear results; the compound was inactive in the other large screens.

COc1ccc(N2CCN(C(=O)c3csc(C(C)C)c3)CC2)cc1	none
Cc1cc(O)ccc1NS(=O)(=O)c1ccccc1	none
COc1ccc(/C=C2\SC(=Nc3cccc(Cl)c3C)NC2=O)c(OC)c1	none
O=C1NC(=S)S/C1=C/c1c(Cl)cc(Cl)c(O)c1Cl	RBX1-CUL1 inh 27.8
Cc1ccc(C(=O)/C=C/c2ccco2)c(O)c1	RBX1-CUL1 inh 34
O=C(O)c1cc(Nc2c([N+](=O)[O-])cc3c4c(cccc24)C(=O)OC3=O)ccc1O	RBX1-CUL1 inh 26.9
COc1cc(CN2CCc3[nH]nc(-c4ccccc4)c3C2)cc2c1OCO2	none
CCC(=O)NC(=S)NNC(=O)c1ccccc1OCc1ccccc1	none
CC1=NN(c2ccccc2)C(=O)C1C(=O)c1ccc(Cl)cc1 (stereo not given)	none
COc1ccccc1N1C(=O)c2ccccc2NC1c1ccc(N2CCOCC2)cc1 (stereo not given)	none
CC(C)(C)c1ccc(N)c([N+](=O)[O-])c1	none
O=C(Nc1cc2nn(-c3ccccc3)nc2cc1Cl)c1ccc(Br)cc1	none
Cc1cc(/C=C2\SC(=Nc3ccccc3)NC2=O)c(C)n1-c1cc(C(=O)O)cc(C(=O)O)c1	RBX1-CUL1 inh 69
CCc1nn2c(N)c(C=C3C=C(Cl)C(=O)C(Cl)=C3)c(=O)nc2s1	none
CCc1ccc(S(=O)(=O)NCC(=O)O)cc1	none
CCOC(=O)c1cccc(-n2c(C)cc(C=C3C(=O)N(C)C(=O)N(C)C3=O)c2C)c1	none
COc1ccc2c(c1)C(=O)Cc1ccccc1O2	RBX1-CUL1 inh 67
CSCC1Cc2c(cc3c(c2O)C(=O)c2ccccc2C3=O)O1 (stereo not given)	none
O=C1C(=Nc2ccc(F)cc2)C(N2CCOCC2)C(=O)c2ccccc21 (stereo not given)	RBX1-CUL1 inh 50
O=C(O)c1ccc(CNC(=O)c2ccc(NC(=O)c3ccco3)cc2)cc1	none
CN1C(=O)C(O)(CC(=O)c2ccc(Cl)s2)c2ccccc21 (stereo not given)	none
Brc1cc(-c2ccncn2)cs1	none
CCN=C1CC=CC=C(C(=O)/C=C/c2ccccc2Cl)C1=O	none
Clc1cccc(Nc2nc(N3CCOCC3)nc(-n3cccn3)n2)c1	none
N#CC1C(=N)Oc2cc(O)c(C=Nc3ccc(Cl)c(Cl)c3)cc2C1c1cccc(I)c1 (stereo not given)	none
Cc1c(C(=O)O)c2c(n1Cc1ccccc1)C(=O)c1ccc(Br)cc1-2	none
N#C/C(=C\c1ccc(Cl)s1)C(N)=O	none
O=C1C(=O)N(c2nnc(SCc3ccc(Cl)cc3)s2)C(c2cccc(O)c2)C1C(=O)c1cc2ccccc2o1 (stereo not given)	none
CCN(CC)C(=O)c1ccccc1C(=O)c1ccc(Cl)cc1	none
CCc1ccc(S(=O)(=O)Nc2cc(SCC(=O)O)c(O)c3ccccc23)cc1	RBX1-CUL1 inh 108
COc1cc(C(=O)NCC(c2ccc3c(c2)OCO3)N2CCOCC2)cc(OC)c1OC (stereo not given)	none
COc1ccc(OC)c(/C=N/Nc2cc(C)nc(NCc3ccccc3)n2)c1	none
CCC(=NCc1ccc(OC)cc1)C1N=C(c2ccccc2)OC1=O (stereo not given)	none
N#CC1C2=C(CCCC2)C(=S)n2c1nc1ccccc12 (stereo not given)	none
CCCCn1nnc(NC(=O)c2ccc3ccccc3c2)n1	none
CC1CN(C(=O)/C=C/c2ccc(F)cc2)C(C)CN1C(=O)/C=C/c1ccc(F)cc1 (stereo not given)	none
O=C(Nc1ccc(Br)cc1Br)c1cccc2ccccc12	none
CC(C)OC(=O)c1c(NC(=O)c2cc(C(=O)O)nn2C)sc2c1CCCC2	none
Cc1cc(C(=O)N2CCN(C3CCCCC3)CC2)cs1	none
COc1ccc(OC)c(NC(=O)c2c(NCc3ccc(C)o3)sc3c2CCCCC3)c1	RBX1-CUL1 inh 30
OCC1(Cc2cccc(F)c2)CCN(Cc2cccc3cccnc23)CC1	none
Cc1cc(C)n(C(=O)c2cc3c(cc2Br)OCCO3)n1	none
O=C(CC(c1ccccc1)c1ccccc1F)N1CCC(N2CCOCC2)CC1 (stereo not given)	none
C=CCN1C(=O)NC(=O)/C(=C/c2ccccc2OCc2ccc(Cl)cc2Cl)C1=O	none
Cc1ccc(Cc2c(C)[nH]c3nc4ccccc4n3c2=O)cc1	none
O=C(Cn1cnc2sc3c(c2c1=O)CCCC3)N/N=C\c1c[nH]c2ccccc12	none
NC(=O)CSc1nc(N2CCOCC2)nc(N2CCOCC2)n1	RBX1-CUL1 inh 50
C=C(C)Cn1c(=O)c2c(nc3n2CCN3c2ccc(F)cc2)n(C)c1=O	none
O=C(Nc1cc2nn(-c3ccccc3)nc2cc1Cl)c1ccccc1Br	none
CC(=O)NC1C(=O)N(c2ccccc2)N=C1C (stereo not given)	none
CO[C@H]1OC(c2ccccc2O[C@@H]2O[C@H](CC(C)=O)[C@@H](OC(C)=O)[C@H](OC(C)=O)[C@H]2OC(C)=O)CC(=O)[C@@H]1O (stereo not given in full)	none
Cc1ccccc1Cn1c(=O)n(CCCCCC(=O)NCc2ccc3c(c2)OCO3)c(=O)c2sccc21	none
O=C1NN(c2cccc(Br)c2)C(=O)/C1=C\c1cccc(OC(=O)c2cccs2)c1	RBX1-CUL1 inh 87
O=C1c2ccccc2C(=O)N1CN1CCCCCC1	none
CCOc1cc(/C=C2/C(=O)NN(c3ccc(Cl)cc3)C2=O)cc(I)c1OC	RBX1-CUL1 inh 39
CCOc1cc(C2C(C(=O)c3cc4ccccc4o3)C(=O)C(=O)N2c2nnc(SCc3cccc4ccccc34)s2)ccc1O (stereo not given)	none
